Measurements: PubChem BioAssay (Tox21)
Inconclusive results are not listed. Entries that show only a call come without a potency. Calls of active or inactive are those of the source. The call rests on the fitted dose curve; in most records, active means well fitted curve in the direction sought with a large enough effect in the repeat runs; inconclusive means weak or mixed curves; inactive means no such curve, though single readings can be large; an effect the other way counts as inactive or inconclusive.

Experiments:
[1] = molecular target: Cytochrome P450 2C9 (Homo sapiens) (UniProt P11712); experiment: Cytochrome P450 Family 2 Subfamily C Member 9 (CYP2C9) small molecule antagonists: luciferase reporter qHTS assay (AID 1671198); further: nearly all actives have a fitted effect of over 50% in size
Sequence of Cytochrome P450 2C9 (Homo sapiens) (P11712 whole entry, looked up): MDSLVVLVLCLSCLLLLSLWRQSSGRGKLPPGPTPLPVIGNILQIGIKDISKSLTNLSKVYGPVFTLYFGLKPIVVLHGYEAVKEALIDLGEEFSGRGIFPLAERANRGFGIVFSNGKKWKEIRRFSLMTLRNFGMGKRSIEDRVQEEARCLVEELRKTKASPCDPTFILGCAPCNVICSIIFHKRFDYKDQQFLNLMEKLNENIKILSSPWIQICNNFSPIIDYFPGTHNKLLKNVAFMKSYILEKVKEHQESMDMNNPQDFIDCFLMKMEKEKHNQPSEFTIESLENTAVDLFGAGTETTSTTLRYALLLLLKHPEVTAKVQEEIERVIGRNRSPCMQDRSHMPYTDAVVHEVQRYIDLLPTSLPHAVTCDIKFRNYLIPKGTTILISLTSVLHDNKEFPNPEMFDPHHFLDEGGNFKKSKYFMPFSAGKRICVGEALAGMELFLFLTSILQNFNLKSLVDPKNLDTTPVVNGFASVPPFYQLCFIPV
Outline: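 P450-Glo proluciferin substrate with CYP2C9 enzyme; 10 min RT preincubation, then NADPH regeneration 1 h at 37C; luciferin detection reagent 20 min RT, luminescence in relative luminescence units.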

[2] = molecular target: Cytochrome P450 1A2 (Homo sapiens) (UniProt P05177); experiment: Cytochrome P450 Family 1 Subfamily A Member 2 (CYP1A2) small molecule antagonists: luciferase reporter qHTS assay (AID 1671199); further: nearly all actives have a fitted effect of over 50% in size
Sequence of Cytochrome P450 1A2 (Homo sapiens) (P05177 whole entry, looked up): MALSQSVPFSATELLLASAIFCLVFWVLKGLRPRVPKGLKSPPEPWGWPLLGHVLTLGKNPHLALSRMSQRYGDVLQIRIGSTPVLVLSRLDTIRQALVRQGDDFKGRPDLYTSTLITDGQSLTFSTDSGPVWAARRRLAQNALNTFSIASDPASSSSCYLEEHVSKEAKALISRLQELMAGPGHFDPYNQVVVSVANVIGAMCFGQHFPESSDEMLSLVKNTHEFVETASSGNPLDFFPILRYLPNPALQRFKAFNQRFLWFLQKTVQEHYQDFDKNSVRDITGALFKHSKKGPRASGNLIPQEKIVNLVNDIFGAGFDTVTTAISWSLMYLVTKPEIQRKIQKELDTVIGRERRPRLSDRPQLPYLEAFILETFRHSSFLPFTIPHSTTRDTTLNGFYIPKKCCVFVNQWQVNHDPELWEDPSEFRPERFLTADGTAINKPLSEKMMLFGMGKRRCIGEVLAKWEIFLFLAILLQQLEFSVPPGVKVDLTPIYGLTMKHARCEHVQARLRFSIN
Outline: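 Human CYP1A2 activity measured with a P450-Glo proluciferin substrate; compounds in DMSO preincubated 10 min at room temperature with enzyme-substrate mix, then NADPH regeneration system added for 1 h. Luciferin detection reagent, 20 min, luminescence read.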

[3] = molecular target: Voltage-gated inwardly rectifying potassium channel KCNH2 (Homo sapiens) (UniProt Q12809); experiment: Human Ether-a-go-go-Related Gene (hERG) channel small molecule antagonists: fluorescence cell-based qHTS assay (AID 1671200); further: nearly all actives have a fitted effect of over 50% in size
Sequence of Voltage-gated inwardly rectifying potassium channel KCNH2 (Homo sapiens) (Q12809 whole entry, looked up): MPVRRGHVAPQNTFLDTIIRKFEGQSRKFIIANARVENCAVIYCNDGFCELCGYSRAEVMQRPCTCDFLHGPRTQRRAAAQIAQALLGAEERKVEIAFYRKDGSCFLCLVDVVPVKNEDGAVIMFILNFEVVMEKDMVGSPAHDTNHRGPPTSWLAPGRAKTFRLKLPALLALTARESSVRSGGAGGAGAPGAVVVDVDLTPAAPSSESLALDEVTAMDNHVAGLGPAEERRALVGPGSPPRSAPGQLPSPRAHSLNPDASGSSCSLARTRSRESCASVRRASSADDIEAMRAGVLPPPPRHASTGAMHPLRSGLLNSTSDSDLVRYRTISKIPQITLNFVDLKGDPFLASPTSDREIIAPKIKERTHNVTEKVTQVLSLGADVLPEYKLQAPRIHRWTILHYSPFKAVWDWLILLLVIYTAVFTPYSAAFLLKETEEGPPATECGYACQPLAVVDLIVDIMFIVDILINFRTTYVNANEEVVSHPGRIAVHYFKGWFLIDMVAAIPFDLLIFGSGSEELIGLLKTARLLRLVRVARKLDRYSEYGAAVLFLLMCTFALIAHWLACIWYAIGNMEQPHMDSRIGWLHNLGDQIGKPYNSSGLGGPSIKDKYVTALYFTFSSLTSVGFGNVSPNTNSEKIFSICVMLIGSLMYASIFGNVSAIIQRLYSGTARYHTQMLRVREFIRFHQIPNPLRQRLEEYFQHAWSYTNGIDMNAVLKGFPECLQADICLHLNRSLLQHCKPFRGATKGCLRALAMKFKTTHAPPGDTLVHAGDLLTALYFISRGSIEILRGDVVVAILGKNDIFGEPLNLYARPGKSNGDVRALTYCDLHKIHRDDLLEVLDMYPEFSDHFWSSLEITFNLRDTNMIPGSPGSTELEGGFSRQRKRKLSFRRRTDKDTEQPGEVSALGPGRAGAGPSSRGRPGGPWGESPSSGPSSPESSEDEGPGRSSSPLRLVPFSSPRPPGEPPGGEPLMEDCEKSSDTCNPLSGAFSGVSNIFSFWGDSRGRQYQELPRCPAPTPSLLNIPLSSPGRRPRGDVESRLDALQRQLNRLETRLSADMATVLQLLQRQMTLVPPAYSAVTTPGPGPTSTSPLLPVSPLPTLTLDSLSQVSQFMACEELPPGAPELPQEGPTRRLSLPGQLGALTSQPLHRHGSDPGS
Outline: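 Thallium served as the potassium surrogate; its influx into dye-loaded U2OS cells carrying the channel was measured by fluorescence over 2 min.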

[4] = molecular target: Cytochrome P450 3A4 (Homo sapiens) (UniProt P08684); experiment: Cytochrome P450 Family 3 Subfamily A Member 4 (CYP3A4) small molecule antagonists: luciferase reporter qHTS assay (AID 1671201); further: nearly all actives have a fitted effect of over 50% in size
Sequence of Cytochrome P450 3A4 (Homo sapiens) (P08684 whole entry, looked up): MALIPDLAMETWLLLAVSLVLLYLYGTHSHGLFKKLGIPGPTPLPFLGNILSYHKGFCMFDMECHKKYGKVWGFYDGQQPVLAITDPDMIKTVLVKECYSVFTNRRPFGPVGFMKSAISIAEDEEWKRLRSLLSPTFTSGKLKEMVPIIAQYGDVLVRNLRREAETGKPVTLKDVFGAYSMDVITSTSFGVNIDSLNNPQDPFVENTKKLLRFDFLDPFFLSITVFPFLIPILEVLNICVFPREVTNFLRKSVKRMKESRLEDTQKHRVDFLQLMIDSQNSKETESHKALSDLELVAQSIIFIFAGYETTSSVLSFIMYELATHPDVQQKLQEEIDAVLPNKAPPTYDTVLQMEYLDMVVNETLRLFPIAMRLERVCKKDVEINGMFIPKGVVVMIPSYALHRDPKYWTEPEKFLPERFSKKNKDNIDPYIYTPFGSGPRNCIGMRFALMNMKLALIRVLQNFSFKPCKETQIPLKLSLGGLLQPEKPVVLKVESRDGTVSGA
Outline: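 Relative luminescence units after 20 min with luciferin detection reagent served as read-out. Beforehand, CYP3A4 turned over a proluciferin substrate for 1 h at room temperature with NADPH regeneration, following 10 min compound preincubation.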

[5] = molecular target: Cytochrome P450 2C19 (Homo sapiens) (UniProt P33261); experiment: Cytochrome P450 Family 2 Subfamily C Member 19 (CYP2C19) small molecule antagonists: luciferase reporter qHTS assay (AID 1671197); further: nearly all actives have a fitted effect of over 65% in size
Sequence of Cytochrome P450 2C19 (Homo sapiens) (P33261 whole entry, looked up): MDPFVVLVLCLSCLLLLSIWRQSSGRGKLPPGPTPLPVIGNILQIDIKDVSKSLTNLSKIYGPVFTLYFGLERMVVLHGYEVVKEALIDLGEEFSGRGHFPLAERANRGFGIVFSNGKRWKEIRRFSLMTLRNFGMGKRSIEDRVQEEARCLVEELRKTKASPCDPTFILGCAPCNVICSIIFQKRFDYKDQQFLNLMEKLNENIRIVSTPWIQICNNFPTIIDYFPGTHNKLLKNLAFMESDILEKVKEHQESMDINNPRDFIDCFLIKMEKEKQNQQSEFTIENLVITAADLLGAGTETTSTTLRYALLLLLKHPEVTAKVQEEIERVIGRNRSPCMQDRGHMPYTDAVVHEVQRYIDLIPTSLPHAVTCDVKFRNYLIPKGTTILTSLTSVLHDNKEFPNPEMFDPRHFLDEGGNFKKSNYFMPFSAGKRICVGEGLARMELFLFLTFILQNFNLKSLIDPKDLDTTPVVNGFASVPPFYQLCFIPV
Outline: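 CYP2C19 P450-Glo, 1536-well qHTS. Cpd + enzyme/proluciferin substrate 10 min RT; + NADPH regen, 37C 1 h; stop with luciferin detection reagent, 20 min RT, luminescence (RLU). Pos ctrl ketoconazole.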
Potency means the concentration at half of the fitted maximal effect.

Structure (SMILES): O=c1c2ccccc2nnn1CCl
- Potency [1]: 71 µM (active)
- Potency [2]: inactive
- Potency [3]: inactive
- Potency [4]: 11.2 µM (active)

Structure (SMILES): O=C=NC1CCC(CC2CCC(N=C=O)CC2)CC1 (stereo not given)
- Potency [5]: 79.6 µM (active)
- Potency [2]: 44.8 µM (active)
- Potency [4]: 3.99 µM (active)

Structure (SMILES): CN(c1nccc(=O)[nH]1)C1CCN(c2nc3ccccc3n2Cc2ccc(F)cc2)CC1
- Potency [5]: inactive
- Potency [3]: 2.39 µM (active)

Structure (SMILES): O=C(c1ccccc1)c1ccc2n1CCC2C(=O)O (stereo not given)
- Potency [5]: inactive
- Potency [3]: inactive
- Potency [4]: inactive

Structure (SMILES): CCC(C)N(C)C(=O)c1cc2ccccc2c(-c2ccccc2Cl)n1 (stereo not given)
- Potency [1]: 20.5 µM (active)
- Potency [2]: inactive

Structure (SMILES): N#CCCNCCC#N
- Potency [5]: inactive
- Potency [3]: inactive
- Potency [4]: inactive

Structure (SMILES): CC(C)CCCCCCOC(=O)c1ccc(C(=O)OCCCCCCC(C)C)c(C(=O)OCCCCCCC(C)C)c1
- Potency [1]: 71 µM (active)
- Potency [2]: inactive
- Potency [3]: inactive
- Potency [4]: inactive

Structure (SMILES): CCCCCC(CO)CCC (stereo not given)
- Potency [5]: inactive
- Potency [2]: inactive
- Potency [4]: inactive

Structure (SMILES): Oc1ccc(O)c2c(O)cccc12
- Potency [1]: inactive
- Potency [2]: 39.6 µM (active)
- Potency [3]: inactive
- Potency [4]: inactive

Structure (SMILES): CCN(CC)C(C)=O
- Potency [5]: inactive
- Potency [3]: inactive
- Potency [4]: inactive

Structure (SMILES): CC(C)NCC(O)c1cc(O)cc(O)c1 (stereo not given)
- Potency [5]: inactive
- Potency [3]: inactive
- Potency [4]: inactive

Structure (SMILES): O=C(Cl)c1c(Cl)cccc1Cl
- Potency [5]: 36 µM (active)
- Potency [2]: inactive
- Potency [3]: inactive
- Potency [4]: inactive

Structure (SMILES): O=C(O)/C=C/c1cnc[nH]1
- Potency [5]: 79.8 µM (active)
- Potency [3]: inactive
- Potency [4]: inactive

Structure (SMILES): S=C(S)NCCNC(=S)S
- Potency [5]: 31.2 µM (active)
- Potency [2]: inactive
- Potency [3]: inactive
- Potency [4]: inactive

Structure (SMILES): CCCCCCCCCCCCCCCBr
- Potency [5]: inactive
- Potency [3]: inactive
- Potency [4]: inactive

Structure (SMILES): CC(C)(C)c1ccc(OCC2CO2)cc1 (stereo not given)
- Potency [5]: 64.6 µM (active)
- Potency [4]: inactive
